Bioassay records as filed in PubChem.
In the library only some 6.9% were active in any assay of this set; here they are far more common.
SW480 rereplic: A quantitative high throughput screen for small molecules that induce DNA re-replication in SW480 colon adenocarcinoma cells; SW480 DNA re-replication, Hoechst DNA content imaging, 48 h; Potency, µM (highest dose often 46.1 µM), for the others: top-dose re-replication activation, most hits filed as activators; 340,000 tested, 1.8% active; AID 624297, 2012; also: potency is read from the fitted curve at half-maximal effect; % of control where 0% means no effect; nearly all actives have a fitted effect of over 55% in size
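DNA re-replication was detected as more nuclei of elevated Hoechst intensity after 48 hr exposure to compound (23 nL pinned per well of 250 cells).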
Vif-A3G inh: qHTS for Inhibitors of Vif-A3G Interactions: qHTS. DNA dC->dU-editing enzyme APOBEC-3G (Homo sapiens), Q9HC16. HeLa A3G-eYFP + Vif (tagged APOBEC3G with the HIV-1 protein that degrades it), YFP fluorescence, overnight. Potency, µM (highest dose often 46.1 µM), for inactives: at the highest dose activity, negative = active, usual class: inhibitors. 410,000 tested, 0.076% active. AID 602310, 2012; also: potency is read from the fitted curve at half-maximal effect; % is scaled to controls: 0 for no effect and ±100 for the full control effect; nearly all actives have a fitted effect of over 60% in size
Target sequence (Q9HC16 whole entry, looked up): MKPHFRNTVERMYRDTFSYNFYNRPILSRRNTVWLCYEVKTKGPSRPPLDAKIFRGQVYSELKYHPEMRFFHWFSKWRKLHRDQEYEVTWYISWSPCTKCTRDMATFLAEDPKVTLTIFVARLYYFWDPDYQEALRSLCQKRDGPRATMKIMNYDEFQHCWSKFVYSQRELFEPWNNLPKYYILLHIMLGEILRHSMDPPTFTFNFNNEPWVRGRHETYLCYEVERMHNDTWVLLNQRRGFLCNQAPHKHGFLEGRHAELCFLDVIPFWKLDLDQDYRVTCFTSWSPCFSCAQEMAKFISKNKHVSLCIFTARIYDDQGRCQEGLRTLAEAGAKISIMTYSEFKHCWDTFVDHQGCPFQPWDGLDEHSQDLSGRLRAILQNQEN
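HeLa cells stably expressing Vif and C-terminally eYFP-tagged A3G, seeded overnight at 37 deg C, then exposed to compound by pintool overnight at 37 deg C. Rise in yellow fluorescence (Ex 488/Em 500-530, Acumen) marks blocked Vif-driven A3G degradation.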
MCF10A rerep: A quantitative high throughput screen for small molecules that induce DNA re-replication in MCF 10a normal breast cells; 350,000 tested, 2.9% active; MCF 10A DNA re-replication, Hoechst nuclear intensity, 48 h; Potency, µM (series often up to 46.1 µM), for inactives: at the highest dose activity, positive = re-replication, actives largely listed as activators; AID 624296, 2012; also: potency is read from the fitted curve at half-maximal effect; % of control where 0% means no effect; nearly all actives have a fitted effect of over 50% in size
Giardia kill: Small Molecules that selectively kill Giardia lamblia: qHTS | Giardia lamblia trophozoite viability | activity change, % at 7.66 µM, hits read low | 340,000 tested, 0.15% active; in the data active = activity change below about -80%; inconclusive = between about -30% and that limit;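 also: parasites exposed to compound for two days anaerobically before the ATP read; % is scaled to controls: 0 for no effect and ±100 for the full control effect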
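Giardia trophozoites, 100 cells per well, were exposed to compounds for 48 hrs at 37 deg C under anaerobic conditions; viability was then read as ATP content by bioluminescence after 15-30 min at room temperature.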
Vif-APOBEC3F blk: qHTS for Inhibitors of Vif-A3F Interactions: qHTS; HeLa A3F-eYFP + Vif (tagged APOBEC3F with the HIV-1 protein that degrades it), YFP fluorescence increase; AID 602313, 2012; 390,000 tested, 0.2% active; Potency, µM (series often up to 46.1 µM), for the others: top-dose activity, negative = active; also: potency is read from the fitted curve at half-maximal effect; % of control where 0% means no effect; nearly all actives have a fitted effect of over 65% in size
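HeLa cells stably expressing Vif plus C-terminally eYFP-tagged A3F were seeded, incubated overnight at 37 deg C, dosed with compound, incubated overnight again at 37 deg C. Yellow fluorescence (Ex 488/Em 500-530) reported blocked Vif-mediated A3F-eYFP degradation.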
IL1B secr inh: qHTS for Inhibitors of Inflammasome Signaling: IL-1-beta AlphaLISA Primary Screen; THP-1 LPS/ATP IL-1B secretion, AlphaLISA, 16 h; active compounds read low; 360,000 tested, 4.7% active; activity change, % at 57.5 µM; in the data active = activity change below about -50%; inconclusive = mostly about -30% to -49%; also: % is scaled to controls: 0 for no effect and ±100 for the full control effect
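Secreted IL-1B measured by AlphaLISA bead assay after 16 h compound exposure of THP-1 cells; compounds (final up to 57.5 uM) added 1 h before LPS (250 ng/mL) and ATP (1.25 mM) stimulation; lower signal means less secretion.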
* = called active by the depositor; [ ] = dose if it differs, or a comment. Unless noted, calls follow the shape of the dose curve; as a rule, active = well fitted curve in the direction sought with a large enough effect; inconclusive = small, poorly fitted or top-dose-only effect, or another doubt; inactive = no such curve, though single readings can be large; an effect the other way counts as inactive or inconclusive.

CCN1C(=O)C(=Cc2cccc(OC)c2Oc2ccc([N+](=O)[O-])cc2[N+](=O)[O-])SC1=S was read as SW480 rereplic 4.6µM*, Vif-A3G inh 3%, MCF10A rerep inconclusive, Giardia kill 8, Vif-APOBEC3F blk 3% and IL1B secr inh -95*.
For CC(C)=CCCC1(C)C=Cc2c(c(C)cc3c2[nH]c2cc(O)ccc23)O1 (centres undefined) the results were SW480 rereplic inconclusive, Vif-A3G inh -1%, MCF10A rerep inconclusive, Giardia kill -7, Vif-APOBEC3F blk 7% and IL1B secr inh -74*.
`CCSc1nc(-c2ccccc2)c(C#N)c(=O)[nH]1` gave SW480 rereplic 20%, Vif-A3G inh -2%, MCF10A rerep 7.3µM*, Giardia kill -15, Vif-APOBEC3F blk 1% and IL1B secr inh 22.
`COc1ccc2sc(N(Cc3cccnc3)C(=O)c3ccc4c(c3)OCCO4)nc2c1` gave Vif-A3G inh 15% and Vif-APOBEC3F blk 1%.
For COc1ccc(-c2ccc(NS(=O)(=O)c3ccccc3Cl)cc2)nn1 the results were Vif-A3G inh -1% and Vif-APOBEC3F blk -1%.
`CCN1CCN(Cc2cccc(Oc3ccc(Cl)cc3)c2)CC1` gave SW480 rereplic 16µM*, Vif-A3G inh 2%, MCF10A rerep 16µM*, Giardia kill 1, Vif-APOBEC3F blk 1% and IL1B secr inh -27.
`C/C(=N\Nc1cc(Cl)nc(C)n1)c1ccc(Cl)c(Cl)c1` gave SW480 rereplic 9%, Vif-A3G inh -1%, MCF10A rerep -7%, Giardia kill -4, Vif-APOBEC3F blk -8% and IL1B secr inh 8.
Oc1ccc(Cl)cc1C1C=C(c2ccc3c(c2)OCO3)NC(c2ccc(C(F)(F)F)cc2)N1 (centres undefined) was read as Vif-A3G inh -18% and Giardia kill 17.
Screening C=C1C(=O)OC2C=C(CO)CCC=C(CO)CC(OC(=O)C(C)C)C12 (centres undefined) returned SW480 rereplic inconclusive, Vif-A3G inh -26%, MCF10A rerep 10µM*, Giardia kill -1, Vif-APOBEC3F blk 9% and IL1B secr inh -101*.
Screening CN(C(=O)COC(=O)c1nc(Cl)c(Cl)c(Cl)c1Cl)C1CCS(=O)(=O)C1 (centres undefined) returned SW480 rereplic inconclusive, Vif-A3G inh inconclusive, MCF10A rerep 3.7µM*, Giardia kill -7, Vif-APOBEC3F blk -1% and IL1B secr inh -99*.
Screening CCCCCn1c(=N)n(CC(O)COc2ccccc2OC)c2ccccc21 (centres undefined) returned SW480 rereplic inconclusive, Vif-A3G inh 7%, MCF10A rerep inconclusive, Giardia kill -7, Vif-APOBEC3F blk -3% and IL1B secr inh -59*.
Nc1c(C(=O)c2ccccc2)oc2ccccc12 was read as SW480 rereplic inconclusive, Vif-A3G inh 3%, MCF10A rerep 13µM*, Giardia kill -6, Vif-APOBEC3F blk -7% and IL1B secr inh 5.
For O=C(Nc1ccccc1)C1=C[C@H](c2ccccc2)C[C@H](OCc2ccc(CO)cc2)O1 the results were SW480 rereplic 6%[9.22 µM], Vif-A3G inh 1%, MCF10A rerep 13%, Giardia kill 2, Vif-APOBEC3F blk -7% and IL1B secr inh -21.
For CCOc1ccc(NC(=O)c2sc3nc(C)nc(N4CCOCC4)c3c2C)cc1 the results were SW480 rereplic 10%, Vif-A3G inh 1%, MCF10A rerep inconclusive, Giardia kill -6, Vif-APOBEC3F blk 7% and IL1B secr inh -53*.
`Cc1ccc(-n2nc(CO)c(C(=O)NCCCc3ccccc3)n2)cc1C` gave Vif-A3G inh -2% and Vif-APOBEC3F blk -5%.
CC(=O)c1c(C)[nH]c(C2=NNC(=NCc3ccccc3)SC2)c1C was read as SW480 rereplic 2%, Vif-A3G inh 0%, MCF10A rerep -1%, Giardia kill -5, Vif-APOBEC3F blk 0% and IL1B secr inh 0.
`O=C(NCc1cccc(F)c1)c1cccc2c1C(=O)c1ccc(N3CCCC3)cc1S2(=O)=O` gave SW480 rereplic -5%, Vif-A3G inh inconclusive, MCF10A rerep inconclusive, Giardia kill -8, Vif-APOBEC3F blk inconclusive and IL1B secr inh 0.
For CCOc1ccc(CN2CCN(Cc3[nH]c4ccc(OC)cc4c3C)CC2CCO)cc1 (centres undefined) the results were SW480 rereplic inconclusive, Vif-A3G inh 1%, MCF10A rerep -35%, Giardia kill 12, Vif-APOBEC3F blk 10% and IL1B secr inh -66*.
Screening CCOC(=O)c1cc(CC)sc1NC(=O)c1cc([N+](=O)[O-])ccc1N1CCOCC1 returned SW480 rereplic 2.3µM*, Vif-A3G inh inconclusive, MCF10A rerep inconclusive, Giardia kill -3 and IL1B secr inh 72.
`CN1CCN(Cc2cn(C)nc2-c2ccccc2F)CC1c1ccccc1` (centres undefined) gave SW480 rereplic -1%, Vif-A3G inh 4%, MCF10A rerep 1%, Giardia kill 11, Vif-APOBEC3F blk inconclusive and IL1B secr inh 7.
Screening Cc1ccccc1NC(=S)NC(NC(=O)COc1ccccc1)C(Cl)(Cl)Cl (centres undefined) returned SW480 rereplic 10%, Vif-A3G inh -1%, MCF10A rerep 7%, Giardia kill -1, Vif-APOBEC3F blk 2% and IL1B secr inh 0.
Screening Cc1ccc2oc(-c3cccc(NC(=S)NC(=O)c4cccs4)c3)nc2c1 returned SW480 rereplic -5%, Vif-A3G inh -1%, MCF10A rerep 2%, Giardia kill -11, Vif-APOBEC3F blk 3% and IL1B secr inh 22.
Screening C=CCn1c(=N)c(C#N)cc2c(=O)n3ccccc3nc21 returned SW480 rereplic inconclusive, Vif-A3G inh 2%, MCF10A rerep inconclusive, Giardia kill 2, Vif-APOBEC3F blk 2% and IL1B secr inh 17.
CC(=O)Nc1ccc(CNc2nc(NC(C)C)nc3ccsc23)cc1 was read as Vif-A3G inh 2% and IL1B secr inh -90*.
`CC(=O)NC(c1ccc(C(C)C)cc1)c1ccc2cccnc2c1O` (centres undefined) gave SW480 rereplic 0.82µM*, Vif-A3G inh -23%, MCF10A rerep inconclusive, Giardia kill 18, Vif-APOBEC3F blk 8% and IL1B secr inh 168.
